Our source for the GI50 values is ChEMBL document CHEMBL1201862, “PubChem BioAssay data set” (2004).

About 2,800 (5.1%) of roughly 55,000 sequences were called active. Cut-off read from the data, not from the text of the source: active = GI50 up to about 1.1 µM and inactive = higher. The list is a sample of the results. Potency and affinity values are given separately.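 Briefly, cells in 96-well plates were exposed to five compound concentrations for 48 h, and endpoints were estimated by linear interpolation. At the GI50, growth is halved.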

This assay deals with SK-MEL-2. The assay is described as follows: NCI tumour cell line growth inhibition, 48 h.
The substance “[Bis(aminomethyl)pentamethylenesilane]tetrachloropaltinum(IV), CHEMBL2146204” registered a GI50 of 5.71 µM. “[Bis(aminomethyl)dimethylsilane]tetrachloroplatinum(IV), CHEMBL2146190” displayed a GI50 of 19.1 µM.

The substance “[Bis(aminomethyl)tetramethylenesilane]dichloropaltinum(II), CHEMBL2146205” displayed a GI50 of 30.9 µM. “[Bis(aminomethyl)dimethylsilane]dichloroplatinum (II), CHEMBL2146201” showed a GI50 of 65.5 µM. “[Bis(aminomethyl)ethylmethylsilane]tetrachloroplatinum(IV), CHEMBL2146192”: the GI50 amounted to 5.5 µM.

CISPLATIN, CHEMBL11359 gave a GI50 of 5.07 µM. In turn, “mu-(1,7-nanodiamine-N,N')bis-(cis-aminedichloroplatimum (II)), CHEMBL2146215” displayed a GI50 of 38.9 µM. With “[Bis(aminomethyl)tetramethylenesilane]tetrachloropaltinum(IV), CHEMBL2146189”, the GI50 is 6.64 µM.

In the case of “[Bis(aminomethyl)diethylsilane]tetrachloroplatinum(IV), CHEMBL2146203”, the GI50 came out at 3.1 µM. The value for “[Bis(aminomethyl)pentamethylenesilane]dichloropaltinum(II), CHEMBL2146202” was 7.57 µM. The substance “cis-Bis[[(trimethylsilyl)methyl]amino]tetrachloroplatinum(IV), CHEMBL2146191” had a GI50 of 2.88 µM.
